Test [1] in a line: Nuclear factor erythroid 2-related factor 2/antioxidant responsive element (Nrf2/ARE) small molecule agonists: qHTS cell viability counter screen in human keratinocytes (AID 1919968; active means well fitted curve in the direction sought with a large enough effect in the repeat runs; an effect the other way counts as inactive or inconclusive; further: nearly all actives have a fitted effect of over 55% in size; further: potency means the concentration at half of the fitted maximal effect). The essentials:
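Cells of the KeratinoSens line were plated at 1,500 per well and left for 5 h before compound transfer from DMSO stocks. After a 23 h incubation (37 C, 5% CO2), CellTiter-Fluor was added. Signal was taken as fluorescence intensity 1 h later.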

Test [2] can be described thus: Nuclear factor erythroid 2-related factor 2/antioxidant responsive element (Nrf2/ARE) small molecule agonists: luciferase reporter gene qHTS assay in human keratinocytes (AID 1919969). Further: nearly all actives have a fitted effect of over 35% in size. Further: potency means the concentration at half of the fitted maximal effect. For orientation: A reporter such as luciferase makes a cellular process visible.
Test [3] addresses Gonadotropin-releasing hormone receptor (Homo sapiens) (UniProt P30968). In words: Human gonadotropin-releasing hormone receptor (GnRHR) small molecule agonists, calcium flux assay in GnRHR-HEK293 cells (AID 1920063). Further: nearly all actives have a fitted effect of over 35% in size. The essentials:
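Compounds dissolved in DMSO are pin-transferred onto dye-loaded GnRHR-HEK293 cells, which were seeded 18 h before at 37 C/5% CO2. Calcium signal is read as fluorescence intensity at 1 s intervals for 3 min.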
Background: A change in cytosolic calcium serves as a functional read-out for many receptors and channels.

Test [4] has as its target KiSS-1 receptor (Homo sapiens) (UniProt Q969F8). In words: Human kisspeptin (KISS1R) small molecule agonists, calcium flux assay in KISS1R-HEK293 cells (AID 1920064; active means well fitted curve in the direction sought with a large enough effect in the repeat runs; an effect the other way counts as inactive or inconclusive). The essentials:
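Cell line: HEK293, stable human KISS1R. Dye loading 1 h at 37 C after 18 h culture. Read: kinetic fluorescence, 480/540 nm, 3 min at 1 s intervals.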

Test [5] in a line: G protein-coupled receptor (GPCR) small molecule agonists, calcium flux assay: HEK293 wild type cell line counter screen (AID 1920065). The essentials: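 Tox21 10K compounds, 15 concentrations each in triplicate, pin-transferred in DMSO onto dye-loaded cells; kinetic read at 480/540 nm for 3 min, 1 s intervals.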
Test [6] is described as follows: p53 small molecule agonists, cell-based qHTS assay with human liver microsomes: qHTS cell viability counter screen (AID 1963579). Further: nearly all actives have a fitted effect of over 45% in size. Further: potency means the concentration at half of the fitted maximal effect. In a few lines:
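Cells carrying the p53 response-element beta-lactamase reporter are treated for 16 h at 37 C with test compounds in the presence of human liver microsomes and NADPH (both 0.5 mg/mL final); ATP-based CellTiter-Glo luminescence then reports viability.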
In general terms: In qHTS, concentration-response curves come from the screen itself.

Test [7] can be described thus: p53 small molecule agonists, cell-based qHTS assay with rat liver microsomes: qHTS cell viability counter screen (AID 1963580). Further: nearly all actives have a fitted effect of over 45% in size. In a few lines: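 Cytotoxicity counter screen: intracellular ATP measured by CellTiter-Glo luminescence in the same wells as the beta-lactamase reporter read, on HCT-116 p53RE-bla cells exposed 16 h at 37 C to compounds with rat liver microsomes and NADPH, each 0.5 mg/mL final.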

The nature of test [8]: cAMP Responsive Elements (CRE) small molecule agonists, cell-based qHTS assay (AID 1963590). The essentials:
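HEK 293T cells stably bearing CRE-bla were plated at 2,000 cells per well and rested 18 h. Compounds, positive controls or DMSO were added for 3 h at 37 C. LiveBLAzer B/G substrate was then loaded for 2 h at room temperature.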

Test [9] can be described thus: cAMP Responsive Elements (CRE) small molecule antagonists, cell-based qHTS assay (AID 1963591; active means well fitted inhibition curve with a large enough effect in the signal ratio in the repeat runs, not every such curve was filed as active; the % refers to the signal ratio). The essentials:
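First, CRE-bla HEK293T cells settled 18 h at 37 C. Next, compound and 0.25 uM final NKH477 were applied for 3 h. Last, LiveBLAzer B/G substrate was loaded for 2 h at room temperature.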

Test [10] has as its target Beta-2 adrenergic receptor (Homo sapiens) (UniProt P07550). Put plainly: Adrenergic beta2 receptor (ADRB2) small molecule antagonists, cell-based qHTS assay (AID 1963592). Further: series mostly up to about 92 µM; nearly all actives have a fitted effect of over 50% in size. In a few lines: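 Assay format: CHO-ADRB2 cells, 18-20hr seeding at 37C/5% CO2, then compound plus 1nM isoproterenol agonist mix for 0.5hr RT. Homogeneous time-resolved fluorescence cAMP detection after 1hr, expressed as 665/615 nm ratio.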

Test [11] shares this target. In words: Adrenergic beta2 receptor (ADRB2) small molecule agonists, cell-based qHTS assay (AID 1963593).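 Further: CHO cells stably overexpressing human ADRB2.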 In a few lines:
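CHO cells stably over-expressing ADRB2 were plated overnight at 37C, then dosed with compounds plus a stimulation mix containing 100uM IBMX and 25uM Ro-20-1724 for 0.5hr at room temperature. cAMP was measured by HTRF competition, 1hr.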

Test [12] addresses D(2) dopamine receptor (Homo sapiens) (UniProt P14416). Put plainly: Dopamine D2 receptor (DRD2) small molecule agonists, cell-based qHTS assay (AID 1963594). Further: nearly all actives have a fitted effect of over 35% in size. In a few lines:
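HEK293 cells stably expressing human DRD2, pre-treated with PDE inhibitor Ro20-1724 (0.1 mM final) and compound 10 min at room temperature, then stimulated with NKH477 (200nM […]) for 30 min. cAMP read by HTRF (665/620 nm).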

The target is the same in test [13]. In words: Dopamine D2 receptor (DRD2) small molecule antagonists, cell-based qHTS assay (AID 1963595; active means well fitted inhibition curve with a large enough effect in the signal ratio in the repeat runs, with a control signal flat; the % refers to the signal ratio). The essentials: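 Antagonist mode in DRD2-HEK293 cells: after compound addition with 0.1 mM Ro20-1724, cells received quinpirole (12 nM) and NKH477 (200 nM) for 30 min at room temperature; HTRF cAMP read after 1 h detection.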
Test [14] in a line: p53 small molecule agonists, cell-based qHTS assay: qHTS cell viability counter screen (AID 1963581). Further: nearly all actives have a fitted effect of over 45% in size. The essentials:
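ATP content measured by luminescence in HCT-116 p53RE-bla cells treated 16 h at 37 C, same wells as the reporter screen.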

For test [15], the target named is 5-hydroxytryptamine receptor 2A (Homo sapiens) (UniProt P28223). Put plainly: 5-hydroxytryptamine receptor 2A (HTR2A) small molecule antagonists, cell-based qHTS assay (AID 1963586). Further: nearly all actives have a fitted effect of over 45% in size. The essentials:
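CHO cells stably expressing human HTR2A were plated for 18 h at 37 C, then loaded with calcium dye for 1 h. Compounds were preincubated 5 min at room temperature before DOI (4 nM solution) was added. Kinetic fluorescence was read for 3 min.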

Test [16] shares this target. In words: 5-hydroxytryptamine receptor 2A (HTR2A) small molecule agonists, cell-based qHTS assay (AID 1963587). Further: nearly all actives have a fitted effect of over 30% in size. In a few lines:
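CHO cells stably expressing human HTR2A, plated 18 h, loaded with calcium dye 1 h at 37 C. Agonist mode: compounds added and intracellular calcium fluorescence recorded kinetically for 2 min at 1 sec intervals.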

Test [17] has as its target Muscarinic acetylcholine receptor M1 (Homo sapiens) (UniProt P11229). Put plainly: Cholinergic receptor muscarinic 1 (CHRM1) small molecule antagonists, cell-based qHTS assay (AID 1963588). Further: nearly all actives have a fitted effect of over 40% in size. The essentials: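 Compounds were tested at 15 concentrations in three independent runs. Dye-loaded CHRM1-CHO cells were exposed 5 min at room temperature before stimulation by acetylcholine added at 50nM. Intracellular calcium was read kinetically on FDSS for 3 min.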

The target is the same in test [18]. In words: Cholinergic receptor muscarinic 1 (CHRM1) small molecule agonists, cell-based qHTS assay (AID 1963589). Further: nearly all actives have a fitted effect of over 35% in size. The essentials: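 Homogeneous fluorescence calcium flux, agonist mode. Human M1-expressing CHO cells; compound dosed at 15 concentrations, three independent runs; signal sampled every 1 sec.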
Test [19] is described as follows: p53 small molecule agonists, cell-based qHTS assay with human liver microsomes (AID 1963577). The essentials:
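Compounds act here after metabolic activation: human liver microsomes and NADPH, both at 0.5 mg/mL final, were co-added to p53RE-bla cells. Incubation ran 16 h at 37 C, followed by LiveBLAzer detection.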

The nature of test [20]: p53 small molecule agonists, cell-based qHTS assay with rat liver microsomes (AID 1963578). In a few lines: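 Read-out is beta-lactamase reporter fluorescence (LiveBLAzer, 2 h, room temperature, dark) in p53RE-bla cells treated 16 h at 37 C with compound, rat liver microsomes and NADPH, both 0.5 mg/mL final.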

Each structure is given as a SMILES string. Several values for one entry are separate records, joined by “and”; a condition that tells them apart may be missing. Equal values may be shown once. Inconclusive results are not listed. Some structures have more than one record in an assay (separate samples or runs), and their calls can disagree. Activity calls are given as the source filed them. Unless noted, the call rests on the fitted dose curve.

Sequence of D(2) dopamine receptor (Homo sapiens) (P14416 whole entry, looked up): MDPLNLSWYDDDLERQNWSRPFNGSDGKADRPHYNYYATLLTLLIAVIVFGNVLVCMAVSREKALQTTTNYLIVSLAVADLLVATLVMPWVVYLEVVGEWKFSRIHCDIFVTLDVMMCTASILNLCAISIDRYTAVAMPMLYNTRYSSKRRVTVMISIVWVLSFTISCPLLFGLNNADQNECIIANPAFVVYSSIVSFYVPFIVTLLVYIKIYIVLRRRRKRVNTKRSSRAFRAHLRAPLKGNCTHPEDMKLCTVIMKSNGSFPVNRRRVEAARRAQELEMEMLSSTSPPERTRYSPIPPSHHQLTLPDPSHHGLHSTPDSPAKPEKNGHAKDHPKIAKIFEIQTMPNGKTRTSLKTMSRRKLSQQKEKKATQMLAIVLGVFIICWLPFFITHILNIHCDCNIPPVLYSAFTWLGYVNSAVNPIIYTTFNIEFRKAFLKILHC
Sequence of Muscarinic acetylcholine receptor M1 (Homo sapiens) (P11229 whole entry, looked up): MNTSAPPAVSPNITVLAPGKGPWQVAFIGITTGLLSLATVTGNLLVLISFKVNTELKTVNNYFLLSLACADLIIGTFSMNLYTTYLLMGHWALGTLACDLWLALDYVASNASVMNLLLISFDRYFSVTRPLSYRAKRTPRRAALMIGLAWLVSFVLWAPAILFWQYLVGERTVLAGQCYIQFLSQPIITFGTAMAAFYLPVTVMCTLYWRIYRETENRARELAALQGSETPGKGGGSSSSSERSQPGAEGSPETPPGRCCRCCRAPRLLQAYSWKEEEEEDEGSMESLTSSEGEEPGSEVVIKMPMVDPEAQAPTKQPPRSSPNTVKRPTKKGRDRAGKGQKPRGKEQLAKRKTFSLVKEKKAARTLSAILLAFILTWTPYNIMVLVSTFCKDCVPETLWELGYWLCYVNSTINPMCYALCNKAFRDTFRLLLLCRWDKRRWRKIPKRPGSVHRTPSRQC
Sequence of Gonadotropin-releasing hormone receptor (Homo sapiens) (P30968 whole entry, looked up): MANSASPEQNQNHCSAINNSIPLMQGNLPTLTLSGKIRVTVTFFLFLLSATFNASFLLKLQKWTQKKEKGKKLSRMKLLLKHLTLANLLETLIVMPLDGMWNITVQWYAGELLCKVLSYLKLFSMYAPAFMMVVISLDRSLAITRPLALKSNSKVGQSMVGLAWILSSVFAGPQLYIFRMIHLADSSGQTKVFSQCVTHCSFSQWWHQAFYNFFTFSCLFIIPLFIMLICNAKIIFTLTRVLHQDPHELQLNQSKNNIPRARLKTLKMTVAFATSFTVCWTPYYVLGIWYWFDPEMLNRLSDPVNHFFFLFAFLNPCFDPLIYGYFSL
Sequence of Beta-2 adrenergic receptor (Homo sapiens) (P07550 whole entry, looked up): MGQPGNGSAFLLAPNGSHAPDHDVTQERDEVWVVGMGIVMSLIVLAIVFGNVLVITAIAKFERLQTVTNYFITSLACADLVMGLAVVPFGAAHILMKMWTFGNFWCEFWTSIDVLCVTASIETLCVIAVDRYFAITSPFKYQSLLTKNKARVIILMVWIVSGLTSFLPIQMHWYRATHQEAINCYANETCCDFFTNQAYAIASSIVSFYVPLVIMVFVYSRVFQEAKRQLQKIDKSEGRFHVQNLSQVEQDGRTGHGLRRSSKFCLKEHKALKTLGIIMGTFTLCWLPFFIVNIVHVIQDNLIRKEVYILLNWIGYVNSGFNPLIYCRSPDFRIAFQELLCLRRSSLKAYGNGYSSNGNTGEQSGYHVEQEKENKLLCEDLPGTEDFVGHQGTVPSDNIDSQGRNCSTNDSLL
Sequence of KiSS-1 receptor (Homo sapiens) (Q969F8 whole entry, looked up): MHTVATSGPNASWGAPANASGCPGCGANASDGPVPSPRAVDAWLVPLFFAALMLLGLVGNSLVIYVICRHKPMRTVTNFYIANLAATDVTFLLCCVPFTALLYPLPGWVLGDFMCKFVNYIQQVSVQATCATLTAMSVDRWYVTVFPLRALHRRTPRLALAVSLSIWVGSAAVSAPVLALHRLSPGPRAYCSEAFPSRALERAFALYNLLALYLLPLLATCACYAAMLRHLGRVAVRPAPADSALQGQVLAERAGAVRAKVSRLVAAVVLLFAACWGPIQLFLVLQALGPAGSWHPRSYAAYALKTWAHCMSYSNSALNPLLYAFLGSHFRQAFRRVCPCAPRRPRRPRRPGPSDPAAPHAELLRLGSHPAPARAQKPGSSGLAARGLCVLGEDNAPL
Sequence of 5-hydroxytryptamine receptor 2A (Homo sapiens) (P28223 whole entry, looked up): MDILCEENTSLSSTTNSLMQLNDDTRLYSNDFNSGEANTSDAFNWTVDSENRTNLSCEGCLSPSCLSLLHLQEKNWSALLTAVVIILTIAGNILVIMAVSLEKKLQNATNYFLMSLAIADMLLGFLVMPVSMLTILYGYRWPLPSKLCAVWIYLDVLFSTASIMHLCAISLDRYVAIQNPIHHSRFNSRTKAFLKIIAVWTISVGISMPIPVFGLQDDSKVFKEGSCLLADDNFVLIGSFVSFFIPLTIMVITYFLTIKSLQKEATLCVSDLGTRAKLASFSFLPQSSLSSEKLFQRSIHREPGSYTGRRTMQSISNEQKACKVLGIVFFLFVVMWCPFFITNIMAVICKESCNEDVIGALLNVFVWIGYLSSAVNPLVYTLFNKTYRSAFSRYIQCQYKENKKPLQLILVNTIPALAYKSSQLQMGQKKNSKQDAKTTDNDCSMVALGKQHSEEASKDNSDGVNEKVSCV

Take `COC1=CC(=O)C[C@@H](C)[C@]12Oc1c(Cl)c(OC)cc(OC)c1C2=O`: the Potency entry in test [1], in test [2], in test [3], in test [4], in test [5] and in test [6] was “inactive” throughout. Also, the Potency result in [7], in test [8], in test [9], in test [10], in test [11] and in test [12] was “inactive” in each case. For the same molecule, in test [13], the Potency result is “inactive”.
As to `CC(O)(P(=O)(O)O)P(=O)(O)O`, the Potency result in test [1], in test [2], in test [3], in test [4], in test [5] and in [6] was “inactive” each time. The Potency result in test [7], in test [14], in [8], in test [9], in test [10] and in test [11] was “inactive” each time. Also, the Potency result in test [12] and in test [13] was “inactive” in each case.
As to `CC(=O)Nc1c(I)c(NC(C)=O)c(I)c(C(=O)O)c1I`, the Potency entry in test [1], in test [2], in test [3], in test [4], in test [5] and in [6] was “inactive” each time. Moreover, the Potency result in test [7], in test [14], in [8], in [9], in test [10] and in [12] was “inactive” each time. Besides, the Potency entry in [13] was “inactive”.
For the molecule `O=c1oc(=O)c2cc3c(=O)oc(=O)c3cc12`, the Potency entry in test [1], in test [2], in test [3], in test [4], in test [5] and in test [6] was “inactive” each time. The Potency result in test [7], in test [14], in test [15], in test [16], in test [17] and in [18] was “inactive” throughout. The Potency entry in [8], in [9], in test [10], in test [12] and in test [13] was “inactive” throughout.
On to `Nc1ccc(S(=O)(=O)Nc2nccs2)cc1`, for which the Potency entry in test [1], in [2], in test [3], in [4], in test [19] and in test [20] was “inactive” throughout. The Potency result in [6], in test [7], in test [14], in test [8], in test [9] and in [10] was “inactive” each time. For the same molecule, the Potency entry in [12] and in test [13] was “inactive” in each case.
`O=C(C1CCCCC1)N1CC(=O)N2CCc3ccccc3C2C1` (stereo unspecified): the Potency result in [1], in test [2], in test [3], in test [4], in test [5] and in test [10] was “inactive” throughout. The Potency entry in test [13] was “inactive”.
Take `c1ccc(Oc2ccccc2)cc1`: the Potency result in [1], in [2], in [3], in test [4], in [19] and in test [20] was “inactive” throughout. The Potency entry in test [6], in test [7], in test [14], in test [15], in test [16] and in test [8] was “inactive” in each case. The Potency result in [10], in test [11], in [12] and in test [13] was “inactive” in each case.
Turning to `CC1=C(/C=C/C(C)=C/C=C/C(C)=C/C(=O)Nc2ccc(O)cc2)C(C)(C)CCC1`, the Potency in test [1] was 49.8 µM (active) and 13.3 µM (active); in test [2] it was 2.22 µM (active) and 2.11 µM (active); in test [6], 41.8 µM (active) and inactive. Further, the Potency entry in test [3], in test [4], in test [19], in test [20], in [7] and in test [16] was “inactive” in each case. Moreover, the Potency entry in test [17], in test [18], in [8], in test [10], in test [11] and in test [12] was “inactive” in each case. For the same molecule, in test [13], the Potency entry is “inactive”.
For the molecule `CCCC(CCC)C(=O)O`, the Potency result in test [1], in test [2], in test [3], in test [4], in [5] and in [8] was “inactive” throughout. For the same molecule, the Potency entry in [9], in [10], in test [11], in test [12] and in test [13] was “inactive” each time.

Source of the values: PubChem BioAssay (Tox21).
